Activation data for 96 compounds are collected here from PubChem BioAssay AID652017 (The Scripps Research Institute Molecular Screening Center, 2013).

In all, about 370,000 compounds went through this assay and about 3,800 (1%) were called active. The sample holds actives, similar compounds and a random draw of the others, so the mix is not that of the screen. Values without a mark were called inactive. Cut-off read from the data, not from the text of the source: active = activation above about 7.8%; inactive = the rest.

A short description of this experiment: SMARCA2 (BRM) function activators, primary screen, cell-based, luminescence, high throughput (AID 652017).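 Note: 0% = vehicle wells and 100% = reference activator wells.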 The conditions noted are these: MG213 cells, MMTV-luciferase reporter, dexamethasone, overnight; at 9.1 µM; stronger effect = higher value. A general note: A reporter such as luciferase makes a cellular process visible.
With `CCC(C)[C@@H](C(=O)OC)N(CCc1cn(Cc2ccccc2)nn1)S(=O)(=O)c1ccccc1Br` (stereo partly specified), the activation was -5.37%.
To `COC(=O)c1cc(S(=O)(=O)N2CCN(C(=O)C3CCCO3)CC2)cn1C` (stereo unspecified) belongs -1.22%; to `O=C(CSc1nnc(-c2cccc(Cl)c2)n1Cc1ccco1)Nc1ccc(OCc2ccccc2)cc1`, -5.35%; to `CCOC(=O)c1cc2cc(-c3c(C(=O)OCC)oc4cc(O)cc(O)c4c3=O)ccc2o1`, -3.39%.
Regarding `CC(=O)OCCN1CCCC12CCC(c1ccccc1)CC2` (stereo unspecified), the activation is -0.56%.
In the case of `Cc1nc(-c2nnc(SCC(=O)Nc3cc(C(F)(F)F)cc(C(F)(F)F)c3)n2C)cs1`, the activation was 8.28% (active).
To `COC(=O)c1cc2c(N)c(C(=O)c3ccc(Cl)cc3)sc2nc1C(OC)OC` belongs -4.26%.
For the compound `O=C(C(=O)N1CCc2ccccc2C1)c1c[nH]c2ccccc12`, the activation is 0.35%.
To `O=C(NCc1ccncc1)C(=O)NCc1ccco1` belongs -0.15%; to `CC[C@H](NC(=O)[C@H](Cc1ccccc1)NC(=O)[C@H]1O[C@@H](n2cnc3c(=O)[nH]c(N)nc32)[C@H](O)[C@@H]1O)c1ccccc1`, -4.41%; to `Cc1sc2nc(SCC(=O)c3ccc(O)c(O)c3)n(Cc3ccco3)c(=O)c2c1C`, -5.31%.
To `O=S1(=O)c2c(cccc2N2CCSCC2)Oc2ccccc2CN1Cc1cn(Cc2ccc(F)cc2)nn1` belongs -2.23%.
In the case of `Cc1n[nH]c(=O)nc1N/N=C/c1cccs1` it was 9.22% (active).
With `COc1ccc(CCNC(=O)CN(c2ccccc2)S(C)(=O)=O)cc1`, the activation is -1.26%.
In the case of `Cc1ccc(NC(=O)c2cc3ccccc3o2)cc1` it was 8.36% (active); in that of `COc1cc(/C=N/NC(=O)Nc2ccccc2)ccc1OCCOc1ccccc1C`, -2.07%.
In the case of `COc1ccc(Cn2ccc3ccc(-c4ccc5ccn(Cc6ccccc6C)c5c4)cc32)cc1` it was -1.41%.
As for `Cc1ccc(/C=N/NC(=O)COc2ccccc2-c2ccccc2)cc1`, the activation was -0.77%.
In the case of `COc1ccc(OCC(=O)NCCc2ccc(S(N)(=O)=O)cc2)cc1` it was 2.09%; in that of `O=C(c1cc(-c2ccc(O)cc2)on1)N1CCOCC1`, 10.1% (active); in that of `COC(=O)[C@H](C(C)C)N(CCCc1cn(Cc2ccccc2)nn1)S(=O)(=O)c1ccc(F)cc1Br`, -0.98%.
In the case of `C=CCc1ccc(OCCOc2cccc(/C=N/n3cnnc3)c2)c(OC)c1` it was 2.79%; in that of `Cc1ccc(Nc2ccccc2N)cc1`, 0.3%.
To `COc1ccc(C)cc1S(=O)(=O)N(CC(=O)Nc1cccc([N+](=O)[O-])c1)c1ccc(C)cc1` belongs 9.29% (active).
For `Cc1ccc(/C=N/NC(=O)c2sccc2OCc2ccc(F)cc2)cc1`, the activation was 3.74%.
To `CN(CC(=O)Nc1cccc(F)c1)C(=O)C1CSC2(C)CCC(=O)N12` (stereo unspecified) belongs -0.29%; to `C/C(CC(=O)NC(C)(C)C)=N\NC(=O)c1ccco1`, 8.95% (active).
Regarding `CCCCNC(=O)C1CCC(CNS(=O)(=O)c2ccc(NC(C)=O)cc2)CC1` (stereo unspecified), the activation is 12.9% (active).
In the case of `CCOC(=O)c1cccc(NC(=O)CN(C)S(=O)(=O)c2ccc(-c3cocn3)s2)c1` it was -7.26%; in that of `COc1ccc(NC(=O)ON=C2c3ccccc3-c3ccccc32)cc1`, 3.56%; in that of `Cc1ccc(NC(=O)Cc2cccc(F)c2)c(S(=O)(=O)N2CCOCC2)c1`, -4.77%.
To `O=C(NCCC1=CCCCC1)C1CCN(S(=O)(=O)c2ccc(Cl)s2)CC1` belongs -6.89%.
For `CSc1ccc(C#N)cc1NC(=O)c1ccc(Cl)cc1`, the activation is -0.91%.
In the case of `COc1ccc(OCc2cc(C(=O)N3CCCC3)no2)c2ccccc12` it was 5.22%; in that of `Cc1cccc(C)c1NC(=S)N(Cc1cccnc1)Cc1ccccc1Cl`, -5.44%.
Consider `Cc1cc(O)c(NC(=O)c2ccc(C)c([N+](=O)[O-])c2)cc1C`, for which the activation is 9.28% (active).
In the case of `COc1ccc(/C=C2\CC3(OC(C)=O)CCCN2C3)cc1` (stereo unspecified) it was -1.45%; in that of `Cc1ccc(-n2cc3ccc([N+](=O)[O-])cc3n2)cc1`, 3.85%.
Take `O=C1CCC(C(=O)N2CCCCO2)CN1Cc1cccc(C(F)(F)F)c1` (stereo unspecified): the activation was -2.44%.
In the case of `O=C1CC[C@@H](COc2ccc3[nH]cc(-c4ccccc4)c3c2-c2ccccc2)N1` it was -2.62%; in that of `Cc1cc(C)cc(-c2nnc(SCC(=O)NC3CC3)o2)c1`, 2.96%; in that of `Cc1c(N=Nc2ccc(N(C)C)cc2)c(=O)n(-c2ccccc2)n1C`, 7.84% (active).
In the case of `COC(=O)c1cccc(Cn2ccc3ccc(-c4ccc5ccn(C(=O)c6ccccc6C)c5c4)cc32)c1` it was -2.21%; in that of `Cc1ccc(C)c(C(C)NC(=O)C2CCCO2)c1` (stereo unspecified), -1.74%.
Regarding `COc1ccc(N(CC(=O)Nc2ccc(C)cc2C)S(=O)(=O)c2ccccc2[N+](=O)[O-])c(OC)c1`, the activation is -0.94%.
Consider `O=C(CSc1nc2ccccc2n1Cc1ccccc1Cl)N/N=C\c1c[nH]c2ccccc12`, for which the activation is -4.04%.
To `O=C(Nc1ccc2nc3n(c(=O)c2c1)CCCC3)c1ccc(Cl)nc1` belongs -1.5%; to `COc1ccc(-n2c(SCC(=O)Nc3ccc4cn[nH]c4c3)nnc2-c2cccnc2)cc1`, 6.71%; to `COc1ccc(C(=O)Nc2ccc3c(c2)OCO3)cc1OC`, 16.7% (active).
To `C=CCn1c(SCC(N)=O)nnc1-c1ccccc1OC` belongs -5.95%; to `CCCN1C(=O)C(Cc2nc3ccccc3c(=O)n2-c2ccccc2)c2cc(C)ccc21` (stereo unspecified), 8.92% (active); to `O=C(CCl)NC1CCCCN(Cc2cccc(C(F)(F)F)c2)C1=O` (stereo unspecified), -2.12%.
For the compound `COc1ccccc1C(=O)CSc1nnc(-c2ccccn2)n1-c1ccccc1`, the activation is 5.55%.
To `COc1ccc(S(=O)(=O)NC(C)C(=O)NCc2ccncc2)cc1Cl` (stereo unspecified) belongs -1.23%; to `Cc1cc(C)n2nc(CNS(=O)(=O)c3c(F)c(F)c(F)c(F)c3F)nc2n1`, 9.77% (active).
To `COc1ccc2ccccc2c1CNc1nnnn1C` belongs -2.94%.
In the case of `Cc1ccc(-c2nc3ccc(Cl)cn3c2Cc2ccccc2)cc1` it was 10.1% (active); in that of `O=C(NCCCc1ccccc1)C(=O)c1c[nH]c2ccccc12`, 7.21%; in that of `CC(=O)OC12CCCN(C1)/C(=C/c1ccncc1)C2` (stereo unspecified), -3.2%.
`COc1ccc(N2CCN(CCNS(=O)(=O)c3ccc([N+](=O)[O-])cc3)CC2)cc1`: the activation was -3.04%.
As for `COc1ccc(-n2c(SC)nc(O)cc2=O)cc1`, the activation was -1.4%.
To `O=C(Cn1ncc2c3ccccc3n(Cc3ccccc3)c2c1=O)NCc1ccccn1` belongs -0.48%; to `COc1ccc(CCNC(=O)CCNS(=O)(=O)c2cc(Br)cnc2N)cc1OC`, -1.13%.
To `Cc1ccc(NC(=O)CN2CCC3(O)CCCCC3C2c2ccc3c(c2)OCO3)c(C)c1` (stereo unspecified) belongs 0.08%; to `O=C(Cn1ncc(N2CCCC2)c(Br)c1=O)c1ccc(Cl)cc1`, 9.66% (active).
With `COC(=O)C1=C(C)N(Cc2ccccc2C(F)(F)F)C(=NCC2CC2)NC1c1cccc(Cl)c1` (stereo unspecified), the activation was -1.87%.
As to `COC[C@@H]1CCCN1c1ccc2c(c1)O[C@H](C)CCN(C1CC1)S2(=O)=O`, the activation is -0.54%.
With `O=S1(=O)c2c(cccc2N2CC[C@H](O)C2)O[C@@H]2CCN1C2`, the activation is -1.6%.
In the case of `CC(C)CNc1cccc2c1S(=O)(=O)N(Cc1cn(Cc3ccc(Cl)cc3)nn1)Cc1ccccc1O2` it was 0.35%.
To `O=C1NC[C@H](Cc2ccc(O)cc2)N(C[C@@H]2CCCN2C[C@H](Cc2ccccc2)N2C[C@H](Cc3ccccc3)N(CC3CCCCC3)C(=O)C2=O)C1=O` belongs -2.98%; to `CC(C)CC1NC(=O)c2cc(Cl)ccc2-n2c1nc1ccccc1c2=O` (stereo unspecified), -0.02%.
To `FC(F)(F)c1cccc(-c2cc3ccccc3nc2N2CCCC2)c1` belongs 0.37%.
`CSCCC(C(=O)NC(C)(C)C)n1c(-c2ccccc2)nc2ccccc21` (stereo unspecified): the activation is -3.19%.
In the case of `Cc1ccc(OCc2nnc(SC/C=C/c3ccccc3)n2Cc2ccco2)cc1` it was -4.07%; in that of `Cc1ccc(C(=O)N(Cc2ccccn2)CC2CCCO2)cc1` (stereo unspecified), -2.73%; in that of `COC(=O)C[C@H]1CC[C@H]2[C@H](COc3ccc(NC(=O)C4CC4)cc3C(=O)N2C)O1`, -0.29%.
In the case of `CC1=CC(=O)C=CC1(C)C(Cl)(Cl)Cl` (stereo unspecified) it was -0.07%.
Turning to `O=C1Oc2ccccc2C(=O)/C1=C/c1ccccc1O`, the activation is 1.29%.
To `COc1ccc(N2CCN(CCNS(=O)(=O)c3ccc(Cl)s3)CC2)cc1` belongs 0.84%.
On to `COc1ccc2ccccc2c1CNCc1ccccn1`, for which the activation is 8.32% (active).
For `Cc1ccc(-c2nc(CSCC(=O)NC3CCN(Cc4ccccc4)CC3)c(C)o2)cc1`, the activation was -3.96%.
In the case of `CCS(=O)(=O)c1ccc2oc(SCC(=O)N3c4ccccc4CC3C)nc2c1` (stereo unspecified) it was 0.08%.
In the case of `O=C(NC1CCCC1)C(=O)c1c[nH]c2ccccc12` it was 10.3% (active); in that of `CCOC(=O)CNc1nc2ccccc2n2c(C)nnc12`, -1.96%; in that of `COc1ccc(NC(=O)Cn2ncn3c(cc4ccccc43)c2=O)c(OC)c1OC`, 1.32%.
Consider `COCCn1c(C)cc(C(=O)CSc2nc3ccccc3c(=O)n2C(C)COC)c1C` (stereo unspecified), for which the activation was -2.97%.
In the case of `CCCCOCCCNC(=O)C[C@H]1C[C@@]2(C(=O)OC)C(=C[C@H](C(C)(C)C)O[C@@H]2C)N(CCc2ccc(OC)c(OC)c2)C1=O`, the activation was -1.39%.
On to `C=CCn1c(=O)c2ccccc2n2c(SCC(=O)N3CCCc4ccccc43)nnc12`, for which the activation was 1.43%.
To `Cc1nn(Cc2ccc(F)cc2)c(C)c1NC(=O)c1cccnc1Cl` belongs 11.7% (active); to `Cc1ccc(-c2nc(C3CCCN(S(=O)(=O)c4ccc(Br)s4)C3)no2)cc1` (stereo unspecified), -5.3%.
Take `CCc1ccc[n+](-c2nc([O-])sc2C=O)c1`: the activation is 8% (active).
In the case of `CC1Cc2ccccc2N1C(=O)CSc1nc2ccccc2o1` (stereo unspecified) it was 1.43%; in that of `Cc1nc2ccccc2nc(=O)c1NNc1ccc([N+](=O)[O-])cc1`, 2.04%.
Regarding `CC1CCCCN1C(=O)CCS(=O)(=O)Cc1ccccc1` (stereo unspecified), the activation was -2.25%.
In the case of `CC1CCN(CC(=O)c2c[nH]c3ccccc23)CC1` it was 4.35%; in that of `Cc1nc2ccc(NC(=O)N3CCC(c4ccccc4)C3)cc2nc1C` (stereo unspecified), -3.22%.
